# The whole screen tested about 48,000 compounds, of which about 13,000 (27%) showed an effect of 50% or more. The list shows a part of the results.
# System: Wolbachia pipientis
# Assay: Anti-Wolbachia Cell-Based Screen
# Format: functional
# Parameters: scale not given: in the data most compounds retested in dose-response had high values
# Conditions: 5 µM
row,SMILES,Percent Effect
1,CC(C)c1n[nH]c(C2CN(Cc3nnc(C4CC4)o3)CCO2)n1 (stereo not given),-9.108%
2,Cc1cccnc1NC(=O)C(C)Cn1nc(C(F)(F)F)cc1C (stereo not given),5.887%
3,O=C(CSc1ccncc1)N1CCC2(CC1)c1ccccc1CC2O (stereo not given),-6.227%
4,Cc1nn(C)c(N2CCOCC2)c1CNCC1CCS(=O)(=O)C1 (stereo not given),-15.3%
5,O=C(CC1CC1)N[C@@H]1CN(C(=O)c2ccoc2)C[C@@H]2CCCO[C@@H]21,95.5%
6,Cc1ccsc1CN(C)CCc1scnc1C,3.291%
7,COCCNC(=O)Nc1ccc(C(=O)N2CCSCC2)cc1C,-68.32%
8,CC(C)CC1SCC(=O)Nc2c1cnn2C(C)C (stereo not given),1.479%
9,CCS(=O)(=O)c1ccc2c(c1)OCCO2,-1.362%
10,O=C(NS(=O)(=O)c1cnn(-c2ccccc2F)c1)c1ccco1,-14.51%
11,CN(Cc1nc(-c2ccccc2)no1)C(=O)CNS(C)(=O)=O,-1.951%
12,CC1N(c2cnn(C)c2)C(=O)COC12CCN(c1ncccn1)CC2.O=C(O)C(F)(F)F (stereo not given),116.4%
13,COCC1CCN(CCCc2cccc(OC)c2)CC1,-10.46%
14,Cc1ccc(C)c(C(=O)NCC(c2cccn2C)N2CCCCCC2)c1 (stereo not given),114.5%
15,CN(C)C(=O)c1cc(S(=O)(=O)N2CCCC2Cn2ccnc2)cn1C (stereo not given),11.52%
16,Cc1nc(COc2ccc(S(=O)(=O)N(C)C)cc2)sc1C,104.7%
17,CN1CCOCC2(CCN(Cc3ccc[nH]3)CC2)C1.O=C(O)C(F)(F)F.O=C(O)C(F)(F)F,-3.282%
18,O=C(c1ccc(O)c(Cl)c1)N(Cc1ccncc1)C1CC1,5.687%
19,Cc1nc(C)n(CC2CCCN(CC(=O)Nc3c(C)n[nH]c3C)C2)n1 (stereo not given),-12.55%
20,O=C(Cc1ccc(F)cc1Cl)N[C@@H]1CCNC[C@H]1O,6.286%
21,Cc1nc(CCCNC(=O)c2coc(CN3CCOCC3)c2)sc1C,-5.742%
22,Cc1cc(NCC2(O)CCOCC2)nc2ccccc12,15.38%
23,CCCC(=O)NCC1CCCN(Cc2cc(C)c(C)o2)C1 (stereo not given),-7.568%
24,CCN(CC)Cc1cc(C(=O)N2CC(C)(C)[C@@](C)(O)C2)c(C)o1,-3.4%
25,COc1ccccc1-n1nc(CC(C)C)nc1Cc1nnc(N)s1,123.6%
26,c1cnn(CC2CN(Cc3nc(-c4ccsc4)no3)CCO2)c1 (stereo not given),-8.782%
27,Cc1ccccc1CN1CC[C@H](c2nnc(-c3cncn3C)o2)C1,0.6101%

row,SMILES,Percent Effect
1,CC(NC(=O)CCCOc1ccccc1Cl)c1ccncc1 (stereo not given),-5.122%
2,CC(=O)Nc1ccc2nc(CN(C)Cc3snnc3C)ccc2c1,89.45%
3,Cc1nc2c(c(=O)n1C)CCN(Cc1cc3ccccc3[nH]1)CC2,-25.51%
4,Cc1ccc(N2CCCC(N(C)Cc3ccccn3)C2)nn1 (stereo not given),1.725%
5,Cc1nn(C)cc1-c1ccnc(N(C)Cc2cnn(C)c2)n1,-26.11%
6,O=C(Cn1cccc2oc(=O)nc1-2)NCC1Cc2ccccc2O1 (stereo not given),-3.762%
7,CNC(=O)CN1CC[C@H]2CN(C(=O)c3cc[nH]n3)C[C@H]2C1.O=C(O)C(F)(F)F,106.6%
8,COC(=O)c1sccc1S(=O)(=O)N1CCC(Oc2cnccn2)CC1,2.794%
9,CC[C@@]1(O)CCN(C(=O)c2ccc(-c3cccc(F)c3)cc2)C[C@H]1O,-0.249%
10,O=S(=O)(c1ccc(F)cc1)n1cc(Cl)cn1,120.8%
11,Cc1c(C(=O)NCC2CCN(Cc3c[nH]cn3)C2)[nH]c2ccccc12 (stereo not given),1.148%
12,Cc1nn(C)c2nc(N3CCC(C(O)c4ccccn4)CC3)sc12 (stereo not given),-0.6588%
13,Cn1ccnc1CN1CCC2(CC1)COC2.O=C(O)C(F)(F)F,97.83%
14,CN(C)c1nc2c(c(N3CCCC3)n1)CCN(C(=O)c1ccc[nH]1)CC2,91.66%
15,COCC(=O)N1CC[C@H]2C[C@H](c3nnc(C4CC4)o3)O[C@@H]2C1,59.46%
16,CCN1CC2(CCCCN2C(=O)c2ccn(C)n2)CC1=O (stereo not given),-5.146%
17,CN(C)C(=O)c1cccc(CNc2ccc(C#N)cn2)c1,29.09%
18,O=C(O)C(F)(F)F.O=C(c1ccncc1F)N1Cc2nc(COCC3CC3)oc2C1,11.83%
19,O=C1C(N2CC[C@@H](O)C2)CCCN1Cc1cccc(C(F)(F)F)c1 (stereo not given in full),107.1%
20,CCCN1CCC(Cc2noc(-c3[nH]cnc3C)n2)CC1,95.32%
21,CC(=O)c1ccc(NC(=O)NCc2cccc(N(C)C)n2)cc1C,-13.49%
22,O=C(CSCCN1CCOCC1)N1CCCCCC1,88.11%
23,CC(C1CC1)N(C)Cc1nnc(-c2ccc(Br)s2)o1 (stereo not given),-7.051%
24,O=C1Nc2ccccc2CN(CC2CC2)C12CCNC2 (stereo not given),99.74%
25,Cc1csc(N2CCCN(Cc3noc(C)n3)CC2)n1,0.2085%
26,CNC(=O)[C@H]1C[C@@H]2CN(C(=O)c3occc3C)C[C@@H]2N1S(C)(=O)=O,100.3%
27,CCc1nc(C)sc1CN1CC[C@@](O)(C2CC2)[C@H](C)C1,90.8%

row,SMILES,Percent Effect
1,CC(C)c1cc(N2CCC(N(C)C)C2)n2nccc2n1 (stereo not given),10.32%
2,O=C(Cc1ccccn1)NCC1OCCc2cn(CC3CC3)nc21.O=C(O)C(F)(F)F (stereo not given),-22.67%
3,COCc1nc2n(n1)CCCC2Nc1nc(C(C)C)ns1 (stereo not given),-13.74%
4,Cc1nn(CC(C)C)c(N(C)C)c1CNCc1cccnc1N(C)C,-5.662%
5,CSCCC(NC(N)=O)C(=O)N1CCC(Cc2ccccc2)CC1 (stereo not given),-1.467%
6,Cc1ccc(C2CN(C(=O)NCc3nnc4ccccn34)CCO2)o1 (stereo not given),-6.842%
7,CCn1ncc2c1C(COC)CN(S(=O)(=O)N(C)C)C2.O=C(O)C(F)(F)F (stereo not given),-1.525%
8,COC1COC2(CCN(c3ccc(C#N)cc3)CC2)C1.O=C(O)C(F)(F)F (stereo not given),-8.699%
9,Cc1cc(CN(C2CC2)C(C)C(C)C)on1 (stereo not given),26.3%
10,Cc1ccc(CN2CC[C@H](c3nc4cccc(C(N)=O)c4[nH]3)C2)cc1,-7.444%
11,O=C(O)C(=O)O.c1csc(-c2noc(C3CN(Cc4ccc5c(c4)CCO5)C3)n2)c1,26.44%
12,CCc1cccc(NC(=O)N2CCn3cnc(COC)c3C2)c1,112.6%
13,CCc1nc(Cn2c(=O)n(C)c3ccccc32)no1,-3.957%
14,Cc1cccc(CN2CCC3(CCCN(C(=O)NC(C)C)C3)C2=O)n1.O=C(O)C(F)(F)F (stereo not given),-6.059%
15,Cc1cccc(C(=O)NCc2ccc(CS(N)(=O)=O)cc2)n1,93.95%
16,Cc1nn(C)cc1CNCc1ccc(N(C)C)cc1,119.7%
17,O=C(O)C(c1ccc2c(c1)OCO2)N1CCC(C(=O)N2CCCC2)CC1 (stereo not given),0.296%
18,COC(C)(C)C(=O)N1CCC(c2cc(CN(C)C)n(C)n2)CC1.Cl,119.7%
19,N#Cc1cc2c(=O)n(CC(O)Cc3ccccc3)ccc2[nH]c1=O (stereo not given),-6.856%
20,CN(C)C(=O)CCCS(=O)(=O)Cc1cc(Cl)c2c(c1)OCCO2,4.566%
21,Cc1nncn1CCNC(=O)C(C)(C)c1cccc(C(F)(F)F)c1,2.023%
22,Cc1noc(C)c1CN1CCN(CCN(C)C)c2ncccc2C1.O=C(O)C(F)(F)F.O=C(O)C(F)(F)F.O=C(O)C(F)(F)F,0.7067%
23,CCN(CC)c1ccc(NS(=O)(=O)c2cccnc2)cn1,2.803%
24,Cc1nc(CN2CC(CCCc3ccccn3)(C(=O)N(C)C)C2)co1,55.58%
25,O=C(O)C(F)(F)F.O=c1cc(CNS(=O)(=O)C2CC2)nc2n1CCCN(CC1CC1)C2,107%
26,O=C(NCCC(=O)N1CCCc2ccccc21)c1cc(F)cc(F)c1,126.9%
27,CC1CCN(CC(O)CNc2ccc(Cl)cn2)CC1 (stereo not given),15.58%

row,SMILES,Percent Effect
1,CS(=O)(=O)NC[C@]12COC[C@H]1CN(Cc1ccc3c(c1)OCO3)C2.O=C(O)C(F)(F)F,100.7%
2,CN1C[C@@H](NC(=O)CC(C)(C)C)C[C@H]1c1nc(-c2cnccn2)no1,-6.894%
3,CCn1cc(N)c(-c2nnc3n2CCC3)n1,92.6%
4,CC(O)CC(C)(C)CNC(=O)NCc1cccc(-n2cncn2)c1 (stereo not given),-1.907%
5,COc1cc(C(=O)N2CCCS2(=O)=O)ccc1C,-0.1842%
6,Cc1oc(-c2cccs2)nc1C(=O)N(C)C1(C#N)CCC1,6.807%
7,c1cc(C2CCCN2CC2CCCCC2)n[nH]1 (stereo not given),159.6%
8,CCn1cc(CN(C)c2nc(C)c3ccc(S(C)(=O)=O)cc3n2)cn1,-19.68%
9,COCCN(Cc1ccc(F)cc1Cl)C(=O)c1cc[n+]([O-])cc1,-5.927%
10,Cn1cc(N2CCC(NC(=O)c3c(F)cccc3F)C2=O)cn1 (stereo not given),-6.231%
11,COC(=O)C(c1cc(F)ccc1F)N(C)C(=O)c1ccccn1 (stereo not given),114.5%
12,OC1(CN2CCCC2)CCCN(Cc2cnc(-c3ccccc3)nc2)C1 (stereo not given),1.78%
13,COCCNC(=O)CCC1CCN(Cc2cccc(SC)c2)CC1,4.456%
14,CC(=O)N1Cc2ccnn2CC(C(=O)NCc2cccnc2)C1.O=C(O)C(F)(F)F (stereo not given),105.9%
15,CC1(C)OCC(CNC(=O)c2cnn(-c3cc(Cl)ccc3Cl)c2N)O1 (stereo not given),-0.3036%
16,CC(C)CN1C(=O)CO[C@@H]2CN(C(=O)N(C)C)C[C@H]21,9.504%
17,CCc1n[nH]c(C2CN(Cc3csc(COC)n3)CCO2)n1 (stereo not given),0.7556%
18,O=C(O)C(F)(F)F.O=C(c1ccccn1)N1CCCC2(CCN(c3ccsc3)C2=O)C1 (stereo not given),9.828%
19,O=C(Nc1ccccc1CCc1ccccn1)NC1CCOCC1,-7.389%
20,O[C@@H]1CN(c2cnc3ccccc3n2)CC[C@H]1c1ccc2c(c1)OCO2,98.83%
21,Cc1nc(N2CCOc3ccc(CO)cc3C2)c2nc(C)oc2n1,-3.074%
22,CCn1cc2c(n1)C(COC)CN(C(=O)COc1ccccc1)C2 (stereo not given),-10.51%
23,Cc1nc2ccccc2nc1CN1CCCC(Cn2cncn2)C1 (stereo not given),-7.654%
24,CC(NCC1CCN(CCO)CC1)c1cccc(Cl)c1 (stereo not given),-3.921%

# — ChEMBL document CHEMBL3988442, “University of Dundee, Small-Polar-MMV Screening Library” (2021)
